We go through five molecules from PubChem BioAssay.

A short description of assay [1]: compounds binding Alexa647 anti-His antibody – biochemical, small-molecule microarray, 635 nm fluorescence, artefact control for SMM control protein annotation, primary screen (AID 1128).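 Also: score merges feature fluorescence with signal-to-noise for each printed compound spot.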 As to conditions: higher = more signal.
For assay [2], the system named is Human papillomavirus type 1a E7 protein (residues 1-88). Kind of assay: HPV1a E7 small-molecule binders, primary screen, biochemical, small-molecule microarray, residues 1-88, 635 nm (AID 1129). The following applies: small-molecule microarray binding, fluorescence 635 nm; higher = more signal.
The target of assay [3] is Focal adhesion kinase 1 (Homo sapiens) (UniProt Q05397). Kind of assay: PTK2 protein binding on printed compound slides – biochemical, small-molecule microarray, 635/667 nm fluorescence, BSA, DTT, primary screen (AID 1130).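 Also: composite of spot emission at 667 nm and signal to noise over triplicate slides.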 The following applies: 635 nm fluorescence, higher = more signal.
Assay [4] relates to Fibrinogen (Alexa647-labelled). Briefly: Alexa647-fibrinogen binding to printed small molecules – biochemical, small-molecule microarray, 635/667 nm fluorescence, artefact control for SMM control-protein annotation, profiling panel (AID 1131).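 Also: z-score merges 667 nm fluorescence with per-spot signal-to-noise over triplicate slides.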 As to conditions: fibrinogen-A647 binding fluorescence, higher = more signal.
Assay [5] concerns the target Follistatin (Homo sapiens) (UniProt P19883). Briefly: FST protein binding to printed compounds – biochemical, small-molecule microarray, 635/667 nm fluorescence, primary screen (AID 1132). The following applies: 635 nm fluorescence, higher = more signal.
In assay [6] the target is Fibroblast growth factor 2 (Homo sapiens) (UniProt P09038). Kind of assay: basic fibroblast growth factor binding to printed compounds – biochemical, small-molecule microarray, 635/667 nm fluorescence, primary screen (AID 1133). As to conditions: FGF2, fluorescence 635/667, higher = more signal.
Assay [7] in a line: JC-1 mitochondrial potential readout, lung cancer cells – cell-based, A549, JC-1 fluorescence, basal, 24 h, 100 nL, profiling panel (AID 1138).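 Also: A549 lung adenocarcinoma cells under basal conditions with no added stimulus; test concentration not given here.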 As to conditions: higher = more signal.
The subject of the next assay is Lefty1. Briefly: Lefty1 protein binding to printed compounds – biochemical, small-molecule microarray, 635/667 nm fluorescence, primary screen (AID 1139). The following applies: fluorescence 635/667, higher = more signal.
For assay [8], the system named is wheat germ agglutinin (Triticum aestivum), Alexa647-labelled. Briefly: Alexa647-WGA lectin binding to printed small molecules – biochemical, small-molecule microarray, 635/667 nm fluorescence, artefact control for SMM control-protein annotation, profiling panel (AID 1140).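 Also: score merges 667 nm feature emission with signal to noise over triplicate slides.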 As to conditions: WGA-A647 binding, 635 nm fluorescence, higher = more signal.
Assay [9] deals with Luciferin 4-monooxygenase (Photinus pyralis) (UniProt P08659). Kind of assay: inhibition of purified Photinus pyralis luciferase – biochemical, luminescence, purified enzyme, 2006 set, primary screen (AID 1141).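 Also: cell-free assay with purified firefly luciferase at 100 ng per well in PBS; test concentration not given here.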 As to conditions: purified firefly luciferase, SteadyGlo luminescence, 30 min; higher = more signal, called active from +8 up or from −8 down.
Assay [10] relates to Wnt5a (protein binding on small-molecule microarray). Briefly: small molecules binding Wnt5a protein – biophysical, small-molecule microarray, 635/667 nm fluorescence, primary screen (AID 1142).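 Also: fluorescence read at 667 nm with signal to noise per printed feature.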 As to conditions: 635 nm fluorescence, higher = more signal.
A short description of assay [11]: ATP-based viability of Huh7 replicon cells – cell-based, CellTiter-Glo luminescence, basal, 48 h, cytotoxicity control for HCV replication inhibitor project, primary screen (AID 1143).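 Also: Huh7 hepatoma cells carrying a hepatitis C replication reporter with no stimulus; test concentration not given here.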 The following applies: higher = more signal, called active from +8 up or from −8 down. On the technique in general: In antiviral work, replicon cells carry a viral genome segment that copies itself.

Assay [12] is described as follows: Pseudomonas biofilm growth suppression – PAO1 strain, BacTiter-Glo luminescence, LB-PBS, primary screen (AID 1144). As to conditions: P. aeruginosa PAO1 biofilm, 12 h, higher = more signal.
Assay [13] is described as follows: basal CRE-LacZ reporter activity in PC12 – cell-based, unstimulated, primary screen (AID 1145). As to conditions: no forskolin, luminescence, 4.5 h, higher = more signal, called active from +8 up or from −8 down.
The nature of assay [14]: forskolin-driven CRE-LacZ activity in PC12 – cell-based, CRE-LacZ reporter, forskolin-stimulated, primary screen (AID 1146).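 Also: PC12 cells with 6xCRE LacZ reporter stimulated by forskolin 10 µM; beta-galactosidase reporter signal reflecting CREB driven transcription.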 The following applies: luminescence, 4.5 h, higher = more signal, called active from +8 up or from −8 down.
In assay [15] the target is Streptavidin (Streptomyces avidinii) (UniProt P22629). Briefly: compounds binding control protein streptavidin – biophysical, small-molecule microarray, 635/667 nm fluorescence, artefact control for SMM compound annotation, primary screen (AID 1147).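 Also: signal reflects streptavidin binding to arrayed compounds as a control protein.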 As to conditions: higher = more signal.
A short description of assay [16]: probe aInhba binding on compound microarray – biochemical, small-molecule microarray, 635/667 nm fluorescence, primary screen (AID 1148).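 Also: score merges 667nm spot fluorescence with signal-to-noise for antibody binding to printed compounds.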 As to conditions: higher = more signal.
Assay [17] addresses Torsin-1A (Homo sapiens) (UniProt O14656). Briefly: TOR1A wild-type binding on microarray – cell lysate, small-molecule microarray, lysate, 635/667 nm, primary screen (AID 1149). The following applies: COS7 hTOR1A-WT lysate, 635 nm fluorescence, higher = more signal.
Assay [18] shares this target. Briefly: torsin A mutant lysate binding on microarrays – cell lysate, small-molecule microarray, COS7 lysate, 635/667 nm fluorescence, primary screen (AID 1150).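 Also: score pools 667 nm emission and signal to noise measuring lysate protein binding.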 As to conditions: COS7 hTOR1A mutant lysate, 635 nm fluorescence, higher = more signal.
Assay [19] has as its system Sonic hedgehog protein (Shh). Kind of assay: Sonic hedgehog microarray binding compounds – biochemical, small-molecule microarray, 635/667 nm fluorescence, primary screen (AID 1151).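 Also: Shh protein binding to compounds spotted on small-molecule microarray slides; score combines spot fluorescence intensity with signal-to-noise across triplicate slides.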 The following applies: 635 nm fluorescence, higher = more signal.

Each structure is given as a SMILES string. The source made the active and inactive calls. Unless noted, no rule for the calls is given here.

Follistatin (Homo sapiens), sequence (P19883 whole entry, looked up): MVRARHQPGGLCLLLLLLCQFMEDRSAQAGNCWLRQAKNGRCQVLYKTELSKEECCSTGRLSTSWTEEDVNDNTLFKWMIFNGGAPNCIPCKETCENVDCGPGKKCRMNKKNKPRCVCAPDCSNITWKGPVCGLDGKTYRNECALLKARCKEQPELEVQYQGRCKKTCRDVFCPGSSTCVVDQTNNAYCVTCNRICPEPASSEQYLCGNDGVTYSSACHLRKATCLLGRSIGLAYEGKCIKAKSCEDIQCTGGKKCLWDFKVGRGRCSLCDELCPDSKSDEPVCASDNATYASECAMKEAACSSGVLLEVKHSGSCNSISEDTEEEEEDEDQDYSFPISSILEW
Streptavidin (Streptomyces avidinii), sequence (P22629 whole entry, looked up): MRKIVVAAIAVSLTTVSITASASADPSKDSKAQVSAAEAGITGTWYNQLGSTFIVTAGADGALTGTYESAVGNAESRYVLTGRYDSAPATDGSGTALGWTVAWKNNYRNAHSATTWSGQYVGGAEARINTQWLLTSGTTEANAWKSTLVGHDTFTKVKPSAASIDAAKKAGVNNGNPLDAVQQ
Fibroblast growth factor 2 (Homo sapiens), sequence (P09038 whole entry, looked up): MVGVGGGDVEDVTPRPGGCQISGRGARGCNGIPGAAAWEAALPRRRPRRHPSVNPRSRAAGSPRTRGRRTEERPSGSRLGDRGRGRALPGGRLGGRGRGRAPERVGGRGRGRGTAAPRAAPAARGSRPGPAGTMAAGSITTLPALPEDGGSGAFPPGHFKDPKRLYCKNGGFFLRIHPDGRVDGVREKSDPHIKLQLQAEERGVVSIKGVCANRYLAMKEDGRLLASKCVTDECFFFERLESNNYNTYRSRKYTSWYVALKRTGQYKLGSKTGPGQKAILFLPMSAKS
Torsin-1A (Homo sapiens), sequence (O14656 whole entry, looked up): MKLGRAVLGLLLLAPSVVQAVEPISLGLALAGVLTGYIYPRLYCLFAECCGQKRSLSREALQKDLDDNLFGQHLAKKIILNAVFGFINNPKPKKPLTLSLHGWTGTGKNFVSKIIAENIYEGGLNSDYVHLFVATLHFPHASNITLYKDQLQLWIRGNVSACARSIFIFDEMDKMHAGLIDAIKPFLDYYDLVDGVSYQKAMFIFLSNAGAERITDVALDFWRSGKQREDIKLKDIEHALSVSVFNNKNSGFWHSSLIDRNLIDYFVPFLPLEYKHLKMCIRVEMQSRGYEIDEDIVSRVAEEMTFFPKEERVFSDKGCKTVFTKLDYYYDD
Luciferin 4-monooxygenase (Photinus pyralis), sequence (P08659 whole entry, looked up): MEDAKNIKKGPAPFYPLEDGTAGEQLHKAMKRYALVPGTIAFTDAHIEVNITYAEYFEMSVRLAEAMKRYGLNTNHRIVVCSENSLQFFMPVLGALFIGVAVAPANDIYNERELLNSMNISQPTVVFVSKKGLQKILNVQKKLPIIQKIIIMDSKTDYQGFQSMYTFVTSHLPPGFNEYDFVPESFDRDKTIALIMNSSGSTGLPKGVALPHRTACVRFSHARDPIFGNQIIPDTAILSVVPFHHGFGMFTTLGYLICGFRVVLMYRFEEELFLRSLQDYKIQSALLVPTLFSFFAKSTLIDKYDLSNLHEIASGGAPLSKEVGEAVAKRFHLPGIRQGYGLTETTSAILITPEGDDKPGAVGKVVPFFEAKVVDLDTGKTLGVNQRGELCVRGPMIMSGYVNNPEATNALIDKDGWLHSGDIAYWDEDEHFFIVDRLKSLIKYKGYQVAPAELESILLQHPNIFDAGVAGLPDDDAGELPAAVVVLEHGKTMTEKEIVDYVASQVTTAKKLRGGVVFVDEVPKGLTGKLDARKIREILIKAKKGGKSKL
Focal adhesion kinase 1 (Homo sapiens), sequence (Q05397 whole entry, looked up): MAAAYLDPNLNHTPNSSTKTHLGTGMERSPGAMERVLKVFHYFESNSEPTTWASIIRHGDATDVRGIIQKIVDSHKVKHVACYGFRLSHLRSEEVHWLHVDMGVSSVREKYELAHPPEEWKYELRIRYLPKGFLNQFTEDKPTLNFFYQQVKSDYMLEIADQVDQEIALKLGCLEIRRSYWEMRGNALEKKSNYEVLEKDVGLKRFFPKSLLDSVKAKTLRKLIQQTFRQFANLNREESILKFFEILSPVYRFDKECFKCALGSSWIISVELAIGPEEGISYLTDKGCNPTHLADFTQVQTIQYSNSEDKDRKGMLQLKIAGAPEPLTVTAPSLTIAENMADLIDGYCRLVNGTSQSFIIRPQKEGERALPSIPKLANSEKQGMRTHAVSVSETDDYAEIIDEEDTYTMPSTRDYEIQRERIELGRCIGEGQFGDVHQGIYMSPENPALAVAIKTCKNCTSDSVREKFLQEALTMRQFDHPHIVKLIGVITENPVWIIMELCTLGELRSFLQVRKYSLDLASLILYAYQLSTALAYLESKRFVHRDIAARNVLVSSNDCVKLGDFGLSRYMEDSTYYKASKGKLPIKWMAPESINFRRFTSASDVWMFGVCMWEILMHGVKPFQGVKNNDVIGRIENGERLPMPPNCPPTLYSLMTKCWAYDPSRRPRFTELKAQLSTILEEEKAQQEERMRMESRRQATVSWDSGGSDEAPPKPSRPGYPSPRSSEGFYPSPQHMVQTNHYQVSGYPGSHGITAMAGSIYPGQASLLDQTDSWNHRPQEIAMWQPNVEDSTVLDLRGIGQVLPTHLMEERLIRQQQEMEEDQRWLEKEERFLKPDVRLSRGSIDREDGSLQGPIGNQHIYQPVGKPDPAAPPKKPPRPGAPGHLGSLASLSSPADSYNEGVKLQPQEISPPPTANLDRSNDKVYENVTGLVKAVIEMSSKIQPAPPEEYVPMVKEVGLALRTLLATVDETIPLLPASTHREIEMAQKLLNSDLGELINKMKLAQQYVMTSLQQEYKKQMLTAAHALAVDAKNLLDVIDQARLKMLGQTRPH

With `CC(C)CON=C1C[C@@H](O)[C@@H](O)[C@@H]2[C@@H]3C(=O)N(C4CCCCC4)C(=O)[C@@H]3CC[C@H]12`, the composite z-score in assay [1] was determined as 0.55; in [2], 0.666; in assay [3], 0.005; in assay [4] it was 0.657; in assay [5], 0.346; in assay [6], 0.781. The composite z-score in the assay on Lefty1 stood at 0.837; in [8] it was 0.812; in assay [10], 0.298; in [15], 0.451; in assay [16], 0.125; in the assay with Torsin-1A (Homo sapiens) [17], 0.792. The composite z-score with Torsin-1A (Homo sapiens) [18] worked out at 0.375; in assay [19], 0.72. For the same molecule, the z-score in assay [7] is 0.246; in [9] it was -0.266 (inactive); in assay [11], 0.0498 (inactive); in [12], -0.52 (inactive); in [13] it was 1.7 (inactive); in assay [14] it was -0.061 (inactive).
As for `C[C@@H](ON=C1[C@H]2CCn3c(=O)n(-c4ccccc4)c(=O)n3[C@H]2[C@H](O)[C@@H]2O[C@H]12)c1cn([C@@H]2COC[C@H]2O)nn1`, the composite z-score was -0.0522 in assay [1]; 0.619 in assay [2]; 0.0584 in assay [3]; 0.544 in [4]; 0.414 in [5]; 0.433 in assay [6]. In addition, the composite z-score in the assay on Lefty1 amounted to 0.691; in assay [8], 0.0978; in assay [10], 0.134; in assay [15], 0.189; in [16], 0.0028; in the assay with Torsin-1A (Homo sapiens) [17], 0.436. Also, the composite z-score was 0.63 with Torsin-1A (Homo sapiens) [18] and 0.438 in assay [19]. Moreover, the z-score was -0.339 in assay [7]; 0.704 (inactive) in [9]; 0.981 (inactive) in [11]; 0.58 (inactive) in assay [12]; 0.085 (inactive) in assay [13]; 0.258 (inactive) in assay [14].
As for `CCOC(=O)NN=C1C[C@@H](O)[C@@H](O)[C@@H]2[C@@H]3C(=O)N([C@@H](C)c4ccccc4)C(=O)[C@@H]3CC[C@@H]12`, the composite z-score is -0.43 in assay [1]; 0.0085 in assay [2]; 0.692 in assay [3]; 0.897 in assay [4]; 1.28 in assay [5]; 0.642 in assay [6]. The composite z-score in the assay with Lefty1 was 1.3; in [8] it was 0.193; in assay [10] it was 0.229; in [15], -0.468; in assay [16], -0.0313; with Torsin-1A (Homo sapiens) [17], 2.58. Further, the results for the composite z-score (with Torsin-1A (Homo sapiens) [18]; in assay [19]) were 2.5 and 1.37, respectively. Also, the z-score in assay [7] was -0.337; in [9], 0.685 (inactive); in [11], 0.261 (inactive); in assay [12], -0.353 (inactive); in assay [13], -0.475 (inactive); in assay [14], -0.14 (inactive).
Take `CCOC(=O)[C@H](CC(C)C)NC(=O)CCC1CC(OC(=O)NCCc2ccc(F)cc2)CC2(CCCC(COC(=O)NCCC(C)C)O2)O1` (stereo not given in full): the composite z-score in [1] was 1.79; in [2] it was 0.0471; in assay [3] it was 0.459; in assay [4] it was 0.818; in assay [5], 0.601; in [6], 0.0263. The composite z-score in the assay with Lefty1 is 0.304; in assay [8] it was 0.421; in [10], -0.0436; in [15], 2.06; in assay [16], -0.0963; in the assay with Torsin-1A (Homo sapiens) [17], -0.239. Besides, the composite z-score turned out to be 0.204 with Torsin-1A (Homo sapiens) [18] and 0.318 in assay [19]. Further, the z-score in assay [7] is 0.427; in assay [9], 0.403 (inactive); in assay [11] it was -0.439 (inactive); in assay [12], 0.288 (inactive); in assay [13], 0.91 (inactive); in assay [14], -0.457 (inactive).
Consider `CCOC(=O)NN=C1C[C@@H](O)[C@@H](O)[C@@H]2[C@@H]3C(=O)N([C@@H](C)c4ccccc4)C(=O)[C@@H]3CC[C@H]12`, for which the composite z-score in [1] is 0.236; in assay [2], 0.416; in assay [3], -0.35; in assay [4] it was 0.65; in assay [5] it was 0.285; in assay [6] it was 0.166. Besides, the composite z-score in the assay on Lefty1 is 0.246; in assay [8], 0.152; in [10] it was 0.0373; in assay [15], -0.0822; in assay [16], -0.0131; in the assay with Torsin-1A (Homo sapiens) [17], 0.834. Also, the composite z-score is 0.522 in the assay with Torsin-1A (Homo sapiens) [18] and 0.127 in assay [19]. Further, the z-score was -0.877 in assay [7]; 0.846 (inactive) in [9]; -0.339 (inactive) in assay [11]; 0.627 (inactive) in assay [12]; -0.115 (inactive) in assay [13]; -0.174 (inactive) in assay [14].
